# In PubChem BioAssay (NCI):
# Compounds without any hit were thinned out: in the full panel of roughly 83,000, 20% have a hit.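 96-well plates, one dose, 48 hours. Percent growth reported; active if below 10.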 Unmarked numbers belong to inactive results. Active and inactive are the calls of the source.
# Tested on: OVCAR-8 ovarian
# Experiment: NCI-60 one-dose screen, 48 h (100 = growth as untreated, 0 = no growth, -100 = all killed)
# Conditions: 10 µM unless noted
# Description: Growth inhibition of the OVCAR-8 human tumor cell line is measured as a screen for anti-cancer activity. Cells are grown in 96 well plates and exposed to the test compound for 48 hours. Compounds are tested at a single concentration, which is 10^-5 M for most compounds. The reported endpoint is percent growth (GI% or GIPRCNT), where numbers from 0 - 100% represent growth inhibition, and numbers from -100% - 0 represent cell death. For example, a value of 40 represents 60% growth inhibition. A value of 0 means no net growth occurred over the course of the experiment. A value of -40 indicates 40% of cells at the beginning of the experiment died by the end of the experiment. A value of -100 means all cells are dead at the end of the experiment.
# NCI-60 Human Tumor Cell Lines Screen was performed using the standard one-dose NCI protocol, which is described in more detail at https://dtp.cancer.gov/discovery_development/nci-60/default.htm.
# Compounds with GIPRCNT values below 10 were considered active. Activity score was based on GIPRCNT using the following formula: […]
# Score is 0 for GIPRCNT values of 100 or above, 50 for GIPRCNT values of 0, and 100 for GIPRCNT values of -100.
row,SMILES,growth
1,NC(N)=NC1CCCCC1,98.5%
2,Cc1ccc(Nc2cccc3ccccc23)cc1,96.2%
3,CCOC(=O)C(CCCCC(NC(C)=O)(C(=O)OCC)C(=O)OCC)(NC(C)=O)C(=O)OCC,107%
4,COc1cc(C2CC(c3ccccc3)=NN2C=O)ccc1Oc1ccnc2cc(Cl)ccc12 (stereo not given),38.7%
5,CC(=O)c1ccc(N2C(=O)c3ccc(Oc4ccccc4)cc3C2=O)cc1,114%
6,C#CCO[C@H]1CC[C@H](OCC#C)[C@@H]2[C@H]1[C@H]1C[C@@H]3[C@@]4(C)CCC[C@@](C)(C(=O)OC)[C@@H]4CC[C@@]23C=C1C(C)C,82%
7,CCC1=CC2CN(C1)Cc1c([nH]c3ccccc13)[C@@](C(=O)OC)(c1cc3c(cc1OC)N(C)[C@H]1[C@@](O)(C(=O)OC)[C@H](OC(C)=O)[C@]4(CC)C=CCN5CC[C@]31[C@@H]54)C2 (stereo not given in full),21.3%
8,CCCCc1nc(Cl)c(C2CC(c3ccc(S(N)(=O)=O)cc3)=NN2c2cc(Cl)cc(Cl)c2)[nH]1 (stereo not given),47.1%
9,CC(=O)Oc1ccccc1C(=O)Nc1ncc([N+](=O)[O-])s1,51.3%
10,CCOC(=O)C1C(=O)C=C(c2cc(OC)c(OC)c(OC)c2)CC1c1sc(N(C)Cc2ccccc2)nc1Cl (stereo not given),82%
11,O=C1OC(/C=C/c2ccccc2)=NC/1=C/c1ccccc1[N+](=O)[O-],96.8%
12,CCCCCCCCCCCCC1CCC(=O)O1 (stereo not given),108%
13,COc1ccc(-c2cc(-c3ccc(OC)cc3)c3sc(=O)[nH]c3n2)cc1,82.4%
14,C/C(=N\Nc1ccc([N+](=O)[O-])cn1)c1ccc(N)cc1,109%
15,CC(=O)Cc1ccccn1,110%
16,Cn1cnc([N+](=O)[O-])c1S(=O)(=O)Oc1ccccc1,100%
17,c1cc(C2CCCCC2)ccc1-c1cnc2nonc2n1,8.93% (active)
18,S=C(Cc1ccccc1)N1CCN(c2ccccc2Cl)CC1,99.1%
19,COc1ccc(-c2cc(-c3cn(-c4cccc(Cl)c4)nc3-c3ccc(OC)cc3)[nH]c(=S)n2)cc1,84%
20,CCC(=O)OCc1ccc(OC)cc1,102%

row,SMILES,growth
1,COc1cc(/C=C2\CN(C(=O)OC(C)(C)C)C/C(=C\c3ccc(O)c(OC)c3)C2=O)ccc1O,89.6%
2,CC(C)[C@@]12C[C@@H](OC(=O)C3CO3)[C@@](C)(O1)[C@@H]1CC[C@@H](C)[C@H]1[C@@H]2OC(=O)/C=C/c1ccccc1 (stereo not given in full),22.4%
3,O=C(Nc1ccc(Br)cc1)c1ccc(Cl)c(Cl)c1,89.3%
4,Nc1nc(NC2CC2)cc(-c2cccc(Cl)c2Cl)n1,70%
5,Oc1c(C(Nc2ccccc2Br)c2ccccc2)ccc2cccnc12 (stereo not given),23.5%
6,CCOC(=O)c1cc(N)nc2ccccc12,108%
7,CCOC(=O)CCN(CCC(=O)OCC)c1ccccc1,94.5%
8,COc1ccc(C(=O)OC2C(OC3C(O)COC(O[C@H]4C[C@H]5[C@@H]6CC=C7C[C@@H](O)CC[C@]7(C)[C@H]6CC[C@]5(C)[C@H]4[C@H](C)C(=O)CCC(C)C)C3OC(N)=O)OCC(O)C2O)cc1 (stereo not given in full),25.3%
9,N/C(=N\OC(=O)c1ccccc1)C(C(=O)NOC(=O)c1ccccc1)C1CCCCC1 (stereo not given),65.8%
10,CC[C@H](C)[C@H](N)C(=O)O,107%
11,CC1(C)CN(CCNc2nccc(-c3c(-c4cccc(O)c4)nc4sccn34)n2)S(=O)(=O)N1,103%
12,CCOCCNc1ccc(S(=O)(=O)c2ccc(N)cc2)cc1N,98.7%
13,Cc1ccc([C@H]2c3[nH]c4ccccc4c3C[C@H]3C(=O)N(CCCCCCC(=O)NO)CC(=O)N23)cc1,39.5%
14,CN(C)c1ccc(C2(Cl)c3ccccc3N(C)c3ccccc32)cc1,7.94% (active)
15,c1csc(-c2cnc3nonc3n2)c1,79.2%
16,CS(=O)(=O)c1ccc(C(=O)N/N=C/c2ccccc2Cl)cc1,97.1%
17,CC[C@]1(O)C[C@H]2CN(CCc3c([nH]c4ccccc34)C(C(=O)OC)(c3cc4c(cc3OC)N(C)[C@H]3[C@@](O)(C(=O)OC)[C@H](OC(C)=O)[C@]5(CC)[C@@H]6C[C@@H]6CN6CC[C@]43[C@@H]65)C2)C1 (stereo not given in full),19.4%
18,CC(C)N(C(=S)SSC(=S)N(C(C)C)C(C)C)C(C)C,111%
19,CCOC(=O)C1OC2(CCCC2)OC1C(=O)OCC (stereo not given),108%
20,CN1CCC2(CC1)N=C(SCC(=O)Nc1cnc3ccccc3c1)C(c1ccc(Br)cc1)=N2,19.9%
